# Assay results taken from PubChem BioAssay (Tox21).
# A number with no mark means an inactive call. Inconclusive results are not listed. Entries that show only a call come without a potency. Activity calls are given as the source filed them. The call rests on the fitted dose curve; in most records, active means well fitted curve in the direction sought with a large enough effect in the repeat runs; inconclusive means weak or mixed curves; inactive means no such curve, though single readings can be large; an effect the other way counts as inactive or inconclusive.
# Key:
# [1] = qHTS RealTime-Glo MT Cell Viability Assay in HepG2 cells - 40 hour (AID 1224870); further: nearly all actives have a fitted effect of over 50% in size
# How it was run: (§1)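 HepG2 cells (600/well) mixed with RealTime-Glo MT reagent, settled 5 h at 37 C/5% CO2 before compound addition. Nonlytic NanoLuc luminescence from viable-cell prosubstrate reduction read repeatedly during 40 h treatment at 37 C.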
# [2] = A CellTox Green Cytotoxicity Assay to monitor cytotoxicity in HEK293 cells - 40 hour (AID 1224871); further: nearly all actives have a fitted effect of over 45% in size
# How it was run: (§2)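 Fluorescence from a DNA-binding dye excluded by viable cells was measured repeatedly in the same HEK293 wells (600 cells/well) during continuous compound exposure at 37 C. Each assay gives one read point: 0, 8, 16, 24, 32 or 40 h.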
# [3] = qHTS RealTime-Glo MT Cell Viability Assay in HEK293 cells - 16 hour (AID 1224872); further: nearly all actives have a fitted effect of over 50% in size; further: potency means the concentration at half of the fitted maximal effect
# How it was run: (§3)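 Luminescence generated by NanoLuc from substrate produced by living HEK293 cells served as the viability signal. Each value reflects the reading at its stated time point during continuous 40 h compound exposure at 37 C.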
# [4] = qHTS RealTime-Glo MT Cell Viability Assay in HepG2 cells - 8 hour (AID 1224873); further: nearly all actives have a fitted effect of over 55% in size
# How it was run: as §1
# [5] = qHTS RealTime-Glo MT Cell Viability Assay in HEK293 cells - 40 hour (AID 1224874); conditions: RealTime-Glo luminescence; max response: active compounds read low; further: nearly all actives have a fitted effect of over 50% in size; further: potency means the concentration at half of the fitted maximal effect
# How it was run: (§4)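 Luminescence, which tracks viable cell number through reduction of the prosubstrate to a NanoLuc substrate, was read over continuous 37 C culture. Cells (600/well) were premixed with reagent and rested 5 h before 23 nL of compound in DMSO was pinned.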
# [6] = A CellTox Green Cytotoxicity Assay to monitor cytotoxicity in HEK293 cells - 24 hour (AID 1224875); further: series mostly up to about 77 µM; nearly all actives have a fitted effect of over 45% in size
# How it was run: as §2
# [7] = A CellTox Green Cytotoxicity Assay to monitor cytotoxicity in HepG2 cells - 16 hour (AID 1224876); further: nearly all actives have a fitted effect of over 45% in size
# How it was run: (§5)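 Real-time cytotoxicity: fluorescence of a cell-impermeant cyanine dye binding DNA of dead HepG2 cells, measured repeatedly (0–40 h) during compound exposure at 37 C. Cells seeded 600/well with reagent, dosed after 5 h.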
# [8] = qHTS RealTime-Glo MT Cell Viability Assay in HepG2 cells - 32 hour (AID 1224877); further: nearly all actives have a fitted effect of over 55% in size
# How it was run: (§6)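 Tox21 10K library screened in qHTS format on HepG2 cells carrying RealTime-Glo reagents. Compounds were added after a 5 h preincubation, and the luminescent signal from continuous culture was measured repeatedly during 40 h treatment.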
# [9] = A CellTox Green Cytotoxicity Assay to monitor cytotoxicity in HepG2 cells - 40 hour (AID 1224879); further: nearly all actives have a fitted effect of over 40% in size; further: potency means the concentration at half of the fitted maximal effect
# How it was run: as §5
# [10] = qHTS RealTime-Glo MT Cell Viability Assay in HEK293 cells - 0 hour (AID 1224880); further: top concentration of the series differs between compounds; nearly all actives have a fitted effect of over 45% in size
# How it was run: as §4
# [11] = A CellTox Green Cytotoxicity Assay to monitor cytotoxicity in HEK293 cells - 32 hour (AID 1224881); further: nearly all actives have a fitted effect of over 40% in size
# How it was run: as §2
# [12] = A CellTox Green Cytotoxicity Assay to monitor cytotoxicity in HepG2 cells - 0 hour (AID 1224882); further: nearly all actives have a fitted effect of over 35% in size
# How it was run: as §5
# [13] = A CellTox Green Cytotoxicity Assay to monitor cytotoxicity in HepG2 cells - 32 hour (AID 1224883); further: nearly all actives have a fitted effect of over 50% in size
# How it was run: as §5
# [14] = A CellTox Green Cytotoxicity Assay to monitor cytotoxicity in HEK293 cells - 8 hour (AID 1224884); further: nearly all actives have a fitted effect of over 35% in size
# How it was run: as §2
# [15] = qHTS RealTime-Glo MT Cell Viability Assay in HEK293 cells - 8 hour (AID 1224887)
# How it was run: as §4
# [16] = A CellTox Green Cytotoxicity Assay to monitor cytotoxicity in HEK293 cells - 16 hour (AID 1224888); further: nearly all actives have a fitted effect of over 35% in size
# How it was run: as §2
# [17] = qHTS RealTime-Glo MT Cell Viability Assay in HepG2 cells - 0 hour (AID 1224889); further: nearly all actives have a fitted effect of over 50% in size
# How it was run: as §6
# [18] = A CellTox Green Cytotoxicity Assay to monitor cytotoxicity in HepG2 cells - 24 hour (AID 1224878); further: nearly all actives have a fitted effect of over 45% in size
# How it was run: as §5
# [19] = qHTS RealTime-Glo MT Cell Viability Assay in HepG2 cells - 16 hour (AID 1224885); further: nearly all actives have a fitted effect of over 50% in size
# How it was run: as §6
# [20] = qHTS RealTime-Glo MT Cell Viability Assay in HEK293 cells - 24 hour (AID 1224886); further: nearly all actives have a fitted effect of over 50% in size; further: potency means the concentration at half of the fitted maximal effect
# How it was run: as §3
compound,measurement,setting,value
CCOC(=O)[C@H](CCc1ccccc1)N[C@@H](C)C(=O)N(CC(=O)O)C1Cc2ccccc2C1,Potency,[1],inactive
same,Potency,[2],inactive
same,Potency,[3],inactive
same,Potency,[4],inactive
same,max response,[5],5.01%
same,Potency,[6],inactive
same,Potency,[7],inactive
same,Potency,[8],inactive
same,Potency,[9],inactive
same,Potency,[10],inactive
same,Potency,[11],inactive
same,Potency,[12],inactive
same,Potency,[13],inactive
same,Potency,[14],inactive
same,Potency,[15],inactive
same,Potency,[16],inactive
same,Potency,[17],inactive
C=C/C(C)=C/C/C=C(\C)CCC=C(C)C,Potency,[1],inactive
same,Potency,[2],inactive
same,Potency,[3],inactive
same,Potency,[4],inactive
same,max response,[5],-7.52%
same,Potency,[6],inactive
same,Potency,[18],inactive
same,Potency,[9],inactive
same,Potency,[10],inactive
same,Potency,[11],inactive
same,Potency,[12],inactive
same,Potency,[13],inactive
same,Potency,[14],inactive
same,Potency,[19],inactive
same,Potency,[20],inactive
same,Potency,[15],inactive
same,Potency,[16],inactive
same,Potency,[17],inactive
CC1CC(OC(=O)C(O)c2ccccc2)CC(C)(C)N1C (stereo unspecified),Potency,[1],inactive
same,Potency,[2],inactive
same,Potency,[3],inactive
same,Potency,[4],inactive
same,Potency,[6],inactive
same,Potency,[7],inactive
same,Potency,[8],inactive
same,Potency,[18],inactive
same,Potency,[9],inactive
same,Potency,[10],inactive
same,Potency,[11],inactive
same,Potency,[12],inactive
same,Potency,[13],inactive
same,Potency,[14],inactive
same,Potency,[19],inactive
same,Potency,[20],inactive
same,Potency,[15],inactive
same,Potency,[16],inactive
same,Potency,[17],inactive
OC1(c2ccccc2)CCNCC1,Potency,[1],inactive
same,Potency,[2],inactive
same,Potency,[3],inactive
same,Potency,[4],inactive
same,Potency,[6],inactive
same,Potency,[7],inactive
same,Potency,[8],inactive
same,Potency,[18],inactive
same,Potency,[9],inactive
same,Potency,[10],inactive
same,Potency,[11],inactive
same,Potency,[12],inactive
same,Potency,[13],inactive
same,Potency,[14],inactive
same,Potency,[19],inactive
same,Potency,[20],inactive
same,Potency,[15],inactive
same,Potency,[16],inactive
same,Potency,[17],inactive
O=[N+]([O-])c1ccc(O/N=C/c2cc(Br)c(O)c(Br)c2)c([N+](=O)[O-])c1,Potency,[1],inactive
same,Potency,[2],inactive
same,Potency,[3],43.4 µM (active)
same,Potency,[4],inactive
same,Potency,[5],43.4 µM (active)
same,Potency,[6],inactive
same,Potency,[7],inactive
same,Potency,[18],inactive
same,Potency,[9],inactive
same,Potency,[10],inactive
same,Potency,[11],inactive
same,Potency,[12],inactive
same,Potency,[13],inactive
same,Potency,[14],inactive
same,Potency,[19],inactive
same,Potency,[20],48.7 µM (active)
same,Potency,[16],inactive
same,Potency,[17],inactive
O=C1c2ccccc2C(=O)C1c1nc2ccccc2c(Br)c1O,Potency,[1],inactive
same,Potency,[2],inactive
same,Potency,[3],inactive
same,Potency,[4],inactive
same,max response,[5],21.2%
same,Potency,[6],inactive
same,Potency,[8],inactive
same,Potency,[9],4.9 µM (active)
same,Potency,[10],inactive
same,Potency,[11],inactive
same,Potency,[12],inactive
same,Potency,[19],inactive
same,Potency,[15],inactive
same,Potency,[16],inactive
same,Potency,[17],inactive
O=[N+]([O-])c1ccc(Nc2ccc(Nc3ccccc3)c(S(=O)(=O)O)c2)c([N+](=O)[O-])c1,Potency,[1],inactive
same,Potency,[2],inactive
same,Potency,[3],inactive
same,Potency,[4],inactive
same,max response,[5],5.22%
same,Potency,[6],inactive
same,Potency,[9],inactive
same,Potency,[10],inactive
same,Potency,[11],inactive
same,Potency,[12],inactive
same,Potency,[13],inactive
same,Potency,[14],inactive
same,Potency,[19],inactive
same,Potency,[20],inactive
same,Potency,[15],inactive
CCC1(CO)COCOC1,Potency,[1],inactive
same,Potency,[2],inactive
same,Potency,[3],inactive
same,Potency,[4],inactive
same,max response,[5],-7.69%
same,Potency,[6],inactive
same,Potency,[8],inactive
same,Potency,[18],inactive
same,Potency,[9],inactive
same,Potency,[10],inactive
same,Potency,[11],inactive
same,Potency,[13],inactive
same,Potency,[14],inactive
same,Potency,[20],inactive
same,Potency,[15],inactive
same,Potency,[16],inactive
same,Potency,[17],inactive
CC(=O)[C@H]1[C@H](C#N)C[C@H]2[C@@H]3CC=C4C[C@@H](O)CC[C@]4(C)[C@H]3CC[C@@]21C,Potency,[1],inactive
same,Potency,[2],inactive
same,Potency,[3],inactive
same,Potency,[4],inactive
same,Potency,[6],inactive
same,Potency,[7],inactive
same,Potency,[8],inactive
same,Potency,[18],inactive
same,Potency,[9],inactive
same,Potency,[10],inactive
same,Potency,[11],inactive
same,Potency,[12],inactive
same,Potency,[13],inactive
same,Potency,[14],inactive
same,Potency,[19],inactive
same,Potency,[15],inactive
CC=C(Cl)Cl,Potency,[1],inactive
same,Potency,[2],inactive
same,Potency,[3],inactive
same,Potency,[4],inactive
same,max response,[5],12.6%
same,Potency,[7],inactive
same,Potency,[8],inactive
same,Potency,[18],inactive
same,Potency,[9],inactive
same,Potency,[10],inactive
same,Potency,[12],inactive
same,Potency,[13],inactive
same,Potency,[14],inactive
same,Potency,[19],inactive
same,Potency,[20],inactive
same,Potency,[15],inactive
same,Potency,[17],inactive
CC[C@]1(O)C[C@H]2CN(CCc3c([nH]c4ccccc34)[C@@](C(=O)OC)(c3cc4c(cc3OC)N(C=O)[C@H]3[C@@](O)(C(=O)OC)[C@H](OC(C)=O)[C@]5(CC)C=CCN6CC[C@]43[C@@H]65)C2)C1,Potency,[1],inactive
same,Potency,[2],inactive
same,Potency,[3],inactive
same,Potency,[4],inactive
same,Potency,[5],0.0012 µM (active)
same,Potency,[6],inactive
same,Potency,[7],inactive
same,Potency,[18],inactive
same,Potency,[10],inactive
same,Potency,[11],inactive
same,Potency,[12],inactive
same,Potency,[14],inactive
same,Potency,[19],inactive
same,Potency,[15],inactive
same,Potency,[16],inactive
same,Potency,[17],inactive
CCOc1ccccc1O[C@H](c1ccccc1)[C@H]1CNCCO1,Potency,[1],inactive
same,Potency,[2],inactive
same,Potency,[3],inactive
same,Potency,[4],inactive
same,max response,[5],1.67%
same,Potency,[6],inactive
same,Potency,[7],inactive
same,Potency,[18],inactive
same,Potency,[10],inactive
same,Potency,[11],inactive
same,Potency,[12],inactive
same,Potency,[14],inactive
same,Potency,[19],inactive
same,Potency,[20],inactive
same,Potency,[15],inactive
same,Potency,[16],inactive
CC(C)=CCC/C(C)=C/CC/C(C)=C/CCC(=O)OC/C=C(\C)CCC=C(C)C,Potency,[1],inactive
same,Potency,[2],inactive
same,Potency,[3],inactive
same,Potency,[4],inactive
same,max response,[5],2.19%
same,Potency,[6],inactive
same,Potency,[7],inactive
same,Potency,[18],inactive
same,Potency,[9],inactive
same,Potency,[10],inactive
same,Potency,[11],inactive
same,Potency,[12],inactive
same,Potency,[13],inactive
same,Potency,[14],inactive
same,Potency,[19],inactive
same,Potency,[20],inactive
same,Potency,[15],inactive
same,Potency,[17],inactive
